# Source: PubChem BioAssay (EPA / NIEHS)
# Where “and” joins values, the source holds several entries; their conditions need not be identical. Equal values may be shown once. Calls of active or inactive are those of the source. Rule for the calls: active = hit-call score of the fitted dose curve at least 0.9, where 1 is the maximum; inactive = score below 0.9.
# Biological target: Paired box protein Pax-6 (Homo sapiens) (UniProt P26367)
# Test: ATG_Pax6_CIS: Attagene CIS-FACTORIAL HepG2 Assay for human Paired Box 6 (PAX6) (AID 2282956)
# Details: HepG2 CIS-FACTORIAL PAX6 reporter transcription, RNA readout; actives raise or lower the signal
# How it was run: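 Values derive from bidirectional curve fitting of reporter mRNA signal relative to DMSO. HepG2 cells bearing transfected cis-regulated MRTUs were exposed for 24 h; transcripts were read by RT-PCR and capillary electrophoresis.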
# Sequence of Paired box protein Pax-6 (Homo sapiens) (P26367 whole entry, looked up): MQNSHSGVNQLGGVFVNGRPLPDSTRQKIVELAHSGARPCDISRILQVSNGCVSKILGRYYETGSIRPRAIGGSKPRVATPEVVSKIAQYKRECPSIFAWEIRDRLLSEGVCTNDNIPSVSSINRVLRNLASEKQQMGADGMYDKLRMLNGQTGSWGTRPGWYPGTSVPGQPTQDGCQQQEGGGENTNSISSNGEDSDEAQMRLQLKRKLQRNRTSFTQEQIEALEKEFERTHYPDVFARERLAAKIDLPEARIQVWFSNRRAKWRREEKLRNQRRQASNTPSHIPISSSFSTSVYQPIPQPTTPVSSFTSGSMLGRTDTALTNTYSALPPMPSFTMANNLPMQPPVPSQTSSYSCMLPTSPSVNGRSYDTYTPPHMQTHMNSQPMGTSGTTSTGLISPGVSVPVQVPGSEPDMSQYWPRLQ
Structure (SMILES),outcome,AC50
Nc1ccc(N=Nc2ccc(-c3ccc(N=Nc4c(S(=O)(=O)O)cc5cc(S(=O)(=O)O)c(N=Nc6ccccc6)c(O)c5c4N)cc3)cc2)c(N)c1,inactive,
Cc1ccccc1N,inactive,
CC(=[OH+])/C=C(/C)[O-].CC(=[OH+])/C=C(/C)[O-].CC(=[OH+])/C=C(/C)[O-].[Fe],inactive,
Fc1ccc(C2(Cn3cncn3)OC2c2ccccc2Cl)cc1 (centres undefined),inactive,
O=[N+]([O-])c1c(Cl)c(Cl)cc(Cl)c1Cl,inactive,
C=C(C)C(=O)[O][Sn]([CH2]CCC)([CH2]CCC)[CH2]CCC,,0.514 µM (active)
Cc1cc(Cl)ccc1O[C@H](C)C(=O)O,inactive,
CCC(C)c1cccc(C(C)CC)c1O (centres undefined),inactive,
O=c1[nH]c(=O)[nH]c(=O)[nH]1,inactive,
C1CCC(NC2CCCCC2)CC1,inactive,
Cc1cc(=O)[nH]o1,inactive,
O=C/C=C/c1ccccc1,inactive,
COP(=S)(OC)Oc1c(Cl)cc(C)cc1Cl,inactive,

# System: not listed separately
# Test: ATG_PXRE_CIS: Attagene CIS-FACTORIAL HepG2 Assay for human Pregnane X Receptor Element (PXRE) (AID 2282957)
# Details: HepG2 Attagene CIS-FACTORIAL PXRE reporter, mRNA; actives raise or lower the signal
# How it was run: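 Bidirectional activity, baselined to DMSO, derived from reporter mRNA fluorescence (RT-PCR plus capillary electrophoresis) in HepG2 cells bearing cis-promoter reporter units, 24 h exposure.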
Structure (SMILES),outcome,AC50
CC(C#N)CCC#N (centres undefined),inactive,
CN(C)N=O,,100 µM (active) and 55.8 µM (active)
Cc1ccc(N)cc1Cl,inactive,
Oc1cccc2cccnc12,,27.5 µM (active) and 95.5 µM (active)
BrCCBr,inactive,
CC(C)(OO)c1ccccc1,inactive,
CC(C)(C)c1cc(O)ccc1O,,4.27 µM (active)
O=[N+]([O-])c1ccc(O)c([N+](=O)[O-])c1,inactive,
COC(=O)c1sccc1S(=O)(=O)NC(=O)Nc1nc(C)nc(OC)n1,inactive,
CC1(C)CCC(Cc2ccc(Cl)cc2)C1(O)Cn1cncn1 (centres undefined),,2.43 µM (active)
COC[C@H](C)N(C(=O)CCl)c1c(C)csc1C,,30.6 µM (active)
CCOC(=O)Nc1cccc(OC(=O)Nc2ccccc2)c1,,100 µM (active)
ClCc1ccccn1,inactive,
CCCCP(CCCC)CCCC,,23.6 µM (active)
CC1CN1P(=O)(N1CC1C)N1CC1C (centres undefined),inactive,
O=P(O)(O)CN(CP(=O)(O)O)CP(=O)(O)O,inactive,

Structure (SMILES),outcome,AC50
ClCCBr,inactive,
Oc1ccc(-c2ccccc2)cc1,inactive,
CCOP(=O)(CN(CCO)CCO)OCC,inactive,
C[C@]12CCC(=O)C[C@@H]1CC[C@@H]1[C@@H]2CC[C@]2(C)[C@@H](O)CC[C@@H]12,,23.4 µM (active) and 23.5 µM (active) and 9.49 µM (active)
ClC1(Cl)C2(Cl)C3(Cl)C4(Cl)C(Cl)(Cl)C5(Cl)C3(Cl)C1(Cl)C5(Cl)C24Cl (centres undefined),,0.365 µM (active)
Nc1ccc(N=Nc2ccc(-c3ccc(N=Nc4c(S(=O)(=O)O)cc5cc(S(=O)(=O)O)c(N=Nc6ccccc6)c(O)c5c4N)cc3)cc2)c(N)c1,inactive,
CC(=[OH+])/C=C(/C)[O-].CC(=[OH+])/C=C(/C)[O-].CC(=[OH+])/C=C(/C)[O-].[Fe],inactive,
Fc1ccc(C2(Cn3cncn3)OC2c2ccccc2Cl)cc1 (centres undefined),,3.04 µM (active)
O=[N+]([O-])c1c(Cl)c(Cl)cc(Cl)c1Cl,,18.2 µM (active)
C=C(C)C(=O)[O][Sn]([CH2]CCC)([CH2]CCC)[CH2]CCC,inactive,
Cc1cc(Cl)ccc1O[C@H](C)C(=O)O,inactive,
CCC(C)c1cccc(C(C)CC)c1O (centres undefined),,5.61 µM (active)
O=c1[nH]c(=O)[nH]c(=O)[nH]1,inactive,
C1CCC(NC2CCCCC2)CC1,,16.7 µM (active)
COP(=S)(OC)Oc1c(Cl)cc(C)cc1Cl,,4.62 µM (active)

# System: not listed separately
# Test: ATG_PPRE_CIS: Attagene CIS-FACTORIAL HepG2 Assay for human Peroxisome Proliferator-activated Response Element (PPRE) (AID 2282958)
# Details: HepG2 PPRE cis-element reporter, Attagene transcription factor profiling; actives raise or lower the signal
# How it was run: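 After human HepG2 hepatoma cells were transiently transfected with cis-promoter reporter constructs, they were exposed to test chemicals for 24 hours. Reporter RNA was then reverse-transcribed, PCR-amplified, FAM-labeled, HpaI-digested and quantified by capillary electrophoresis.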
Structure (SMILES),outcome,AC50
CC(C#N)CCC#N (centres undefined),inactive,
Oc1cccc2cccnc12,inactive,
BrCCBr,inactive,
CC(C)(OO)c1ccccc1,inactive,
CC(C)(C)c1cc(O)ccc1O,,65.6 µM (active)
COP(=S)(OC)Oc1ccc(Sc2ccc(OP(=S)(OC)OC)cc2)cc1,inactive,
CC(C)c1cccc(C(C)C)c1O,inactive,
COC(=O)c1sccc1S(=O)(=O)NC(=O)Nc1nc(C)nc(OC)n1,inactive,
CC1(C)CCC(Cc2ccc(Cl)cc2)C1(O)Cn1cncn1 (centres undefined),inactive,
COC[C@H](C)N(C(=O)CCl)c1c(C)csc1C,inactive,
CCOC(=O)Nc1cccc(OC(=O)Nc2ccccc2)c1,inactive,
ClCc1ccccn1,inactive,
O=C(Cl)c1ccc(Cl)cc1,inactive,
O=P(O)(O)CN(CP(=O)(O)O)CP(=O)(O)O,inactive,
ClCCBr,inactive,
Oc1ccc(-c2ccccc2)cc1,inactive,
CCOP(=O)(CN(CCO)CCO)OCC,inactive,
CC(C)c1ccc(CO)cc1,inactive,
ClC1(Cl)C2(Cl)C3(Cl)C4(Cl)C(Cl)(Cl)C5(Cl)C3(Cl)C1(Cl)C5(Cl)C24Cl (centres undefined),inactive,
Nc1ccc(N=Nc2ccc(-c3ccc(N=Nc4c(S(=O)(=O)O)cc5cc(S(=O)(=O)O)c(N=Nc6ccccc6)c(O)c5c4N)cc3)cc2)c(N)c1,inactive,
CC(=[OH+])/C=C(/C)[O-].CC(=[OH+])/C=C(/C)[O-].CC(=[OH+])/C=C(/C)[O-].[Fe],inactive,
O=[N+]([O-])c1c(Cl)c(Cl)cc(Cl)c1Cl,inactive,
C=C(C)C(=O)[O][Sn]([CH2]CCC)([CH2]CCC)[CH2]CCC,,0.0903 µM (active)
Cc1cc(Cl)ccc1O[C@H](C)C(=O)O,,28.7 µM (active)
CCC(C)c1cccc(C(C)CC)c1O (centres undefined),inactive,
O=c1[nH]c(=O)[nH]c(=O)[nH]1,inactive,
C1CCC(NC2CCCCC2)CC1,inactive,
Cc1cc(=O)[nH]o1,inactive,
O=C/C=C/c1ccccc1,inactive,
COP(=S)(OC)Oc1c(Cl)cc(C)cc1Cl,inactive,
